Measurements from PubChem BioAssay.
Calls of active or inactive are those of the source.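 How the source made its calls, unless noted: active means inhibition at or above 50% at 10 µM; inactive means inhibition below 50%.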

Target: Alpha-2C adrenergic receptor (Homo sapiens) (UniProt P18825)
Experiment: modulators of alpha2C/GIRK thallium flux, primary screen, cell-based, HEK293 alpha2C/GIRK1/2 (AID 624;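 active means fluorescence slope after compound addition differing from the mean of all screened samples at 99.7% confidence, in either direction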;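 further: slope of fluorescence ratio to pre-addition baseline per second over 15 to 24 s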)
Conditions: thallium flux BTC fluorescence, at 10 µM, actives lie on both sides

Sequence of Alpha-2C adrenergic receptor (Homo sapiens) (P18825 whole entry, looked up): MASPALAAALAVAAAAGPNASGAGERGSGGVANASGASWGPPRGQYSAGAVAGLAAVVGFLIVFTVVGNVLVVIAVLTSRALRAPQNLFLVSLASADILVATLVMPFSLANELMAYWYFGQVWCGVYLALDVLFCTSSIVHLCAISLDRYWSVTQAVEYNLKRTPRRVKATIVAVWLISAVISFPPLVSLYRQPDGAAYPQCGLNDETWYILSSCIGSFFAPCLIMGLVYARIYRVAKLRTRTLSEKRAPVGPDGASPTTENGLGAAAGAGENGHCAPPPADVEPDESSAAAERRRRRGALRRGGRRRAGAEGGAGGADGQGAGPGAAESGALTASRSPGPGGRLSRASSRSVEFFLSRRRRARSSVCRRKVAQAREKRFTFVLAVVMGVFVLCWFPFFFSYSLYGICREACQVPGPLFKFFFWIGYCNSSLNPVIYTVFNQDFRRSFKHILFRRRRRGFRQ

slope, inactive:
Cc1nnc(SCc2ccccc2F)n1NCc1cccs1 0.00631, Cc1nc2ccc(Br)cn2c1NC(C)(C)C 0.00552, Cc1cc(NCCN2CCCCC2)n2c(nc3ccccc32)c1C#N 0.0039, CC(NS(=O)(=O)c1ccc(F)cc1)C(c1cccs1)N1CCN(C)CC1 (stereo unspecified) 0.00473, COC(=O)Cn1c(CN2CCN(c3ccccc3F)CC2)nc2c1c(=O)n(C)c(=O)n2C 0.0082, COc1ccc(CCNC(=O)c2cnc3scc(C)n3c2=O)cc1OC 0.00579, CCn1c(SCc2cccc(C(F)(F)F)c2)nnc1-c1ccco1 0.00568, COc1ccc(-n2c(SCC(=O)N3CCCCC3C)nnc2-c2cccnc2)cc1 (stereo unspecified) 0.00523

Test system: not listed separately
Experiment: inhibitors of Sendai virus-induced IRF3 signaling, primary screen, TLR/RLR signaling modifier project, cell-based, Sendai virus stimulus, luciferase, 10K MLSCN set (AID 602276);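 further: firefly luciferase from ISG56 promoter only with Renilla not read in this screen; 0% = Sendai virus plus DMSO and 100% = medium plus DMSO without virus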
Conditions: HEK293 RL24 IRF3 luciferase reporter, at 10 µM, hits give high values

inhibition, inactive:
Cn1c(=O)c2c(-c3ccccc3)n(CCCN3CCOCC3)cc2n(C)c1=O -9.43%, CCc1ccc(Nc2cc(=O)n(C3CCCCC3)c(=O)[nH]2)cc1 -13.5%, CCC(C(=O)N1CCc2cc(OC)c(OC)cc2C1)c1ccccc1 (stereo unspecified) 3.51%, COc1ccccc1N(CC(=O)NCc1ccccn1)S(C)(=O)=O 7.95%, Cc1cc2cc(CCNC(=O)CC(C)C)c(=O)[nH]c2cc1C -11.5%, CC1(C)CC(=O)C=C(Nc2ccc(OCC(F)(F)C(F)F)cc2)C1 -8.49%, Cn1nc(C(=O)N2CCOCC2)c2ccccc2c1=O 9.89%, S=c1[nH]ncn1-c1ccccn1 1.29%, Cc1ccccc1N1C(N)=NC(N)=NC1(C)C 4.23%, O=C(Cn1nnc(-c2ccc(CN3CCOCC3)cc2)n1)NC1CCCCC1 14%, CCCCC(=O)Nc1ccc(NC(=O)C2CC2)nc1 3.06%, CCOC(=O)c1ccc(NC(=O)Cn2cc3c(n2)CCC(C)C3)cc1 (stereo unspecified) 12.5%, Cn1c(SCC(=O)N2CCN(c3cccc(Cl)c3)CC2)nnc1-c1ccncc1 1.74%, Cn1c(=O)c(=O)n(C)c2cc(S(=O)(=O)N3CCN(c4cccc(C(F)(F)F)c4)CC3)ccc21 1.46%, c1ccc(N2CCN(Cc3ccnc4ccccc34)CC2)cc1 -12.4%, CCCCn1c(SCC(=O)N2CC(=O)Nc3ccccc32)nnc1-c1ccoc1C 13.2%, CC(Sc1nc(-c2ccccc2)cc(C(F)(F)F)n1)C(=O)N1CCC(C(N)=O)CC1 (stereo unspecified) 17.5%, CCOc1ccc(N2CC(C(=O)Nc3cccc(C)c3C)CC2=O)cc1 (stereo unspecified) 8.36%, CCC(=O)Nc1ccc(NC(=O)c2cccc(OC)c2)nc1 -60.4%, CCOC(=O)Cc1nnc2c(Nc3ccccc3F)nc3nonc3n12 7.74%, Cc1cccc(N2CCN(C(=O)C3CCCN(S(=O)(=O)c4c(C)noc4C)C3)CC2)c1C (stereo unspecified) 8.68%, COc1ccc(N2CCN(Cc3nc(-c4ccc(Cl)cc4Cl)no3)CC2)cc1 18.6%, Cc1cc(C(F)(F)F)nn1Cc1ccc(C(=O)NCc2ccco2)o1 -1.39%, C/C=C/c1ccc(OCCn2cncn2)c(OC)c1 -19.9%, Cc1cnc(C(=O)Nc2nnc(C(C)C)s2)cn1 -25.1%, Cc1nc2scc(-c3cccs3)c2c(=O)n1-n1cccc1 4.56%, COc1ccc(-c2nc(CSCC(=O)N3CCN(c4cccc(C)c4)C(C)C3)c(C)o2)cc1OC (stereo unspecified) 4.11%, O=C(OCC(=O)c1ccccc1Br)c1ccccn1 3.27%, CCCN(Cc1cc2ccc(C)cc2[nH]c1=O)C(=O)c1cccnc1 11.3%, CCOC(=O)C(CC)Sc1nc2c(c(=O)[nH]c(=O)n2C)n1C/C=C(/C)Cl (stereo unspecified) 14.5%, Cc1cc(C)n(C2=NS(=O)(=O)c3ccccc32)n1 -8.5%, Cc1nnc(SCc2ccccc2F)n1NCc1cccs1 -2.84%, Cc1nc2ccc(Br)cn2c1NC(C)(C)C -1.2%, Cc1cc(NCCN2CCCCC2)n2c(nc3ccccc32)c1C#N 10.4%, CC(NS(=O)(=O)c1ccc(F)cc1)C(c1cccs1)N1CCN(C)CC1 (stereo unspecified) 0.176%, COC(=O)Cn1c(CN2CCN(c3ccccc3F)CC2)nc2c1c(=O)n(C)c(=O)n2C 7.96%, COc1ccc(CCNC(=O)c2cnc3scc(C)n3c2=O)cc1OC 6.05%, CCn1c(SCc2cccc(C(F)(F)F)c2)nnc1-c1ccco1 13.2%, COc1ccc(-n2c(SCC(=O)N3CCCCC3C)nnc2-c2cccnc2)cc1 (stereo unspecified) 6.12%

Test system: not listed separately
Experiment: inhibitors of poly I:C-induced TLR3 signaling, primary screen, cell-based, poly I:C stimulus, luciferase, 10K MLSCN set (AID 602277;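 active means inhibition of the reporter signal at or above 50%; inactive means inhibition below 50%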)
Conditions: HEK293-TLR3 RL24 IRF3 luciferase reporter, at 10 µM, hits give high values

inhibition, inactive:
Cn1c(=O)c2c(-c3ccccc3)n(CCCN3CCOCC3)cc2n(C)c1=O -18.1%, CCc1ccc(Nc2cc(=O)n(C3CCCCC3)c(=O)[nH]2)cc1 -97.2%, CCC(C(=O)N1CCc2cc(OC)c(OC)cc2C1)c1ccccc1 (stereo unspecified) 6.78%, COc1ccccc1N(CC(=O)NCc1ccccn1)S(C)(=O)=O 32.3%, Cc1cc2cc(CCNC(=O)CC(C)C)c(=O)[nH]c2cc1C -9.56%, CC1(C)CC(=O)C=C(Nc2ccc(OCC(F)(F)C(F)F)cc2)C1 -18.3%, Cn1nc(C(=O)N2CCOCC2)c2ccccc2c1=O 32%, S=c1[nH]ncn1-c1ccccn1 8.61%, Cc1ccccc1N1C(N)=NC(N)=NC1(C)C 5.9%, O=C(Cn1nnc(-c2ccc(CN3CCOCC3)cc2)n1)NC1CCCCC1 9.43%, CCCCC(=O)Nc1ccc(NC(=O)C2CC2)nc1 -2.76%, CCOC(=O)c1ccc(NC(=O)Cn2cc3c(n2)CCC(C)C3)cc1 (stereo unspecified) 23.6%, Cn1c(SCC(=O)N2CCN(c3cccc(Cl)c3)CC2)nnc1-c1ccncc1 -27.2%, Cn1c(=O)c(=O)n(C)c2cc(S(=O)(=O)N3CCN(c4cccc(C(F)(F)F)c4)CC3)ccc21 13.1%, c1ccc(N2CCN(Cc3ccnc4ccccc34)CC2)cc1 -22.2%, CCCCn1c(SCC(=O)N2CC(=O)Nc3ccccc32)nnc1-c1ccoc1C 19.3%, CC(Sc1nc(-c2ccccc2)cc(C(F)(F)F)n1)C(=O)N1CCC(C(N)=O)CC1 (stereo unspecified) 24.5%, CCOc1ccc(N2CC(C(=O)Nc3cccc(C)c3C)CC2=O)cc1 (stereo unspecified) 8.88%, CCC(=O)Nc1ccc(NC(=O)c2cccc(OC)c2)nc1 -106%, CCOC(=O)Cc1nnc2c(Nc3ccccc3F)nc3nonc3n12 -15.3%, Cc1cccc(N2CCN(C(=O)C3CCCN(S(=O)(=O)c4c(C)noc4C)C3)CC2)c1C (stereo unspecified) 1.25%, COc1ccc(N2CCN(Cc3nc(-c4ccc(Cl)cc4Cl)no3)CC2)cc1 22.1%, Cc1cc(C(F)(F)F)nn1Cc1ccc(C(=O)NCc2ccco2)o1 -36.9%, C/C=C/c1ccc(OCCn2cncn2)c(OC)c1 2%, Cc1cnc(C(=O)Nc2nnc(C(C)C)s2)cn1 -89.5%, Cc1nc2scc(-c3cccs3)c2c(=O)n1-n1cccc1 18.4%, COc1ccc(-c2nc(CSCC(=O)N3CCN(c4cccc(C)c4)C(C)C3)c(C)o2)cc1OC (stereo unspecified) 8.34%, O=C(OCC(=O)c1ccccc1Br)c1ccccn1 26.5%, CCCN(Cc1cc2ccc(C)cc2[nH]c1=O)C(=O)c1cccnc1 27.1%, CCOC(=O)C(CC)Sc1nc2c(c(=O)[nH]c(=O)n2C)n1C/C=C(/C)Cl (stereo unspecified) 19.1%, Cc1cc(C)n(C2=NS(=O)(=O)c3ccccc32)n1 -27.5%, Cc1nnc(SCc2ccccc2F)n1NCc1cccs1 -9.57%, Cc1nc2ccc(Br)cn2c1NC(C)(C)C 3.15%, Cc1cc(NCCN2CCCCC2)n2c(nc3ccccc32)c1C#N 21.6%, CC(NS(=O)(=O)c1ccc(F)cc1)C(c1cccs1)N1CCN(C)CC1 (stereo unspecified) 33%, COC(=O)Cn1c(CN2CCN(c3ccccc3F)CC2)nc2c1c(=O)n(C)c(=O)n2C 19.6%, COc1ccc(CCNC(=O)c2cnc3scc(C)n3c2=O)cc1OC 33.9%, CCn1c(SCc2cccc(C(F)(F)F)c2)nnc1-c1ccco1 3.48%, COc1ccc(-n2c(SCC(=O)N3CCCCC3C)nnc2-c2cccnc2)cc1 (stereo unspecified) 9.8%
